14 compounds from ChEMBL document CHEMBL1157539, “Thousands of chemical starting points for antimalarial lead identification” (Nature, 2010) can be followed below.

SMILES strings stand for the structures.

In this experiment the test system is Plasmodium falciparum. Description: GSK_TCMDC: Inhibition of Plasmodium falciparum 3D7 in whole red blood cells, using parasite LDH activity as an index of growth. Test compounds present at 2uM. The experiment is classed as functional.
What is called Inhibition is the drop in the measured response relative to a control, in per cent. The compound `COc1ccc(-c2ccc(NC(=O)c3cccc(Cl)c3)cc2)cc1CN(C)CCN(C)C.O=C(O)C(F)(F)F` registered an Inhibition of 100%.

Regarding `COc1cc2c(cc1S(=O)(=O)c1ccc(NC(=O)c3cc4ccccc4s3)cc1)CCN(C)CC2`, the Inhibition was 100%.

Turning to `CC(C)c1sc(N2CCN(C)CC2)nc1C(=O)NCCc1ccc(Br)cc1.O=C(O)C(F)(F)F`, the Inhibition is recorded as 89%.

`O=S(=O)(Nc1cccc(CCN2CCC(N3CCCCC3)CC2)c1)c1ccc(Oc2ccccc2)nc1` gave an Inhibition of 99%.

On to `CNC(=O)C1Cc2c([nH]c3c(C)cccc23)C2(N1)C(=O)Nc1ccc(OC(F)(F)F)cc12` (centres undefined), for which the Inhibition stood at 100%.

For the compound `O=C(Nc1ccc2c(c1)CCN2C1CCN(Cc2cccc(F)c2F)C1)c1ccco1` (centres undefined), the Inhibition is reported as 87%.

`CC(C)n1cc(CN2CCCC(C(=O)Nc3cccc(-c4cc5ccccc5[nH]4)c3)C2)cn1` (centres undefined): the Inhibition came to 96%.

`Cc1ccc2c(N/N=C/c3ccccc3[N+](=O)[O-])cc(C)nc2c1` gave an Inhibition of 100%.

In turn, `Cc1c(CNCCCNc2nc3ccncc3[nH]2)sc(Br)c1Br.Cl` yielded an Inhibition of 87%.

As for `CN(C)c1ccc(-c2csc(C(=O)NC3CCN(CCC(C)(C)C)C3)c2)cc1.O=C(O)C(F)(F)F` (centres undefined), the Inhibition is listed as 95%.

`COC(=O)Nc1nc2cc3c(cc2s1)OCCO3`: the Inhibition is given as 99%.

The compound `CN(C)CCCNc1ncnc2c1[nH]c1ccc(Cl)cc12` had an Inhibition of 99%.

Compound `COc1ccc(N2CCN(c3nc(Nc4ccc(NC(C)=O)cc4)nc(N4CCCC4)n3)CC2)cc1` gave an Inhibition of 91%.

Consider `CC(C)CCN1CCC(Oc2ccc(NC(=O)c3cccs3)cc2Cl)CC1.O=C(O)C(F)(F)F`, for which the Inhibition was 97%.
